C1s block: blocks human complement C1s protease activity | P09871 | hit rate 0.16% among 62,000 | mean inhibition % of two 10-compound mixtures (hits give high values), % at 5 µM (by protocol) | purified C1s, fluorogenic AMC substrate, pooled mixtures;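 active means inhibition above 20% in each of the two 10-compound mixture wells holding the compound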
BAP1 block: inhibitors of human BAP1 deubiquitinase; Q92560; hit rate 0.48% among 72,000; calls only at 20 µM; recombinant BAP1, Ub-AMC hydrolysis fluorescence kinetic; hits give low values;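 active means activity remaining at or below 50% of control, provided the compound also passes the data quality filters; inactive means the rest, including low values that fail the filters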
FXIa mix inh: factor XIa (human) inhibition, mixture screen. P03951. purified FXIa, fluorogenic substrate, pooled mixtures. inhibition, % at 5 µM. hit rate 0.19% among 62,000;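 further: each value is inhibition by a whole ten-compound pool holding the compound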
Ec RNAP inh: blocks E. coli RNA polymerase transcription; P0A8V2; fluorescence transcription assay; inhibition, %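 (tested at 10 µM)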; hit rate 0.2% among 62,000; AID 559; in the data active means inhibition above about 20%
Cathepsin G inh: inhibitors of human cathepsin G. P08311. purified enzyme, AMC-tetrapeptide fluorescence, pooled mixtures. inhibition, % at 5 µM (by protocol). hit rate 0.2% among 62,000. AID 581;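 active means inhibition above 20% in each of the two mixture wells holding the compound; inactive means inhibition of 20% or less in either well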
FXIIa inh mix: blocks human factor XIIa in pooled compound mixtures; hit rate 0.2% among 62,000; P00748; purified FXIIa, fluorogenic substrate; inhibition, % at 5 µM
Target sequence (P00748 20-372 limits assumed): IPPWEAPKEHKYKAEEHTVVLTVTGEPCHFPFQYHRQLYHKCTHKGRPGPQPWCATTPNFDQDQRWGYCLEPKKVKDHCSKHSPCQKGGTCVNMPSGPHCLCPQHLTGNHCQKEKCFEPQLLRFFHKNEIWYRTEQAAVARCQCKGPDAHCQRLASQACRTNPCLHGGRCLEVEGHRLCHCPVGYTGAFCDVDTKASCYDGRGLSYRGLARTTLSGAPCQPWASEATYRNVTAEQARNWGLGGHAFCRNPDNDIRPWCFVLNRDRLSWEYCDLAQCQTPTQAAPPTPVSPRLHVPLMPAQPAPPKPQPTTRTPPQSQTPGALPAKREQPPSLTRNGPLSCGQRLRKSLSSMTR
Target sequence (P00748 373-615 limits assumed): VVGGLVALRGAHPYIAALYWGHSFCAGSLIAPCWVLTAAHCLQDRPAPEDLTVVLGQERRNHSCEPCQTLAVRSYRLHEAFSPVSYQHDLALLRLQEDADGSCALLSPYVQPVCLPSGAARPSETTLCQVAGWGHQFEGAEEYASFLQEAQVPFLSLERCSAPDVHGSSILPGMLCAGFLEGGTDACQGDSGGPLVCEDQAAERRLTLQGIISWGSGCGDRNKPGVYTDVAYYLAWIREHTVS
BAP1 inh conf: confirmation of human BAP1 enzyme inhibitors. % of control activity, % at 20 µM. shares compounds with BAP1 block. purified BAP1, Ub-ethyl ester hydrolysis, HPLC; hits give low values. hit rate 8% among 310;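 active means percent of control activity at or below 60%; inconclusive means HPLC trace unusable from injection failure or solvent front hiding peaks; inactive means the rest, plus ubiquitin peak ratio over a set limit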
Of the large screens only hits and unclear results are named; the others gave an inactive call (follow-up assays come after a bar, where shown). An excerpt weighted towards active compounds, which were near 1.1% of everything screened. Unless noted, no stated cut-off is given here; in the data, active means inhibition above about 20% (passing the limit was not always enough); inactive means the rest.

CCCc1cc(=O)oc2cc(C)c(CN3CCCC3)c(O)c12	BAP1 block active | BAP1 inh conf inactive
COc1ccc2cc(CN(Cc3ccco3)Cc3nnnn3C3CCCCC3)c(=O)[nH]c2c1	none
Cc1ccc2cc(CN(Cc3ccccc3)Cc3nnnn3C3CCCC3)c(=O)[nH]c2c1	BAP1 block active | BAP1 inh conf inactive
CCc1ccc2[nH]c(=O)c(CN(Cc3ccc4c(c3)OCO4)Cc3nnnn3C3CCCC3)cc2c1	none (not shown: BAP1 block)
CCn1c(=O)c2cc(C(=O)N3CCOCC3)sc2c2ccccc21	BAP1 block active | BAP1 inh conf inactive
CSc1nc2c(cnn2-c2ccc(C)c(C)c2)c(=O)[nH]1	BAP1 block active | BAP1 inh conf inconclusive
Cc1sc2nc(CN3CCOCC3)nc(N3CCC(C(N)=O)CC3)c2c1C	none | BAP1 inh conf inactive
CC(C)COC(=O)c1ccc(N2C(=O)c3cccc([N+](=O)[O-])c3C2=O)cc1	none (no result: C1s block, FXIa mix inh, Ec RNAP inh, Cathepsin G inh, FXIIa inh mix)
COc1ccc(-n2nc3c(c2NC(=O)C2CC2)CSC3)cc1	none (no result: C1s block, FXIa mix inh, Ec RNAP inh, Cathepsin G inh, FXIIa inh mix)
CCOC(=O)C1CCN(c2nc3cc(OC)ccc3cc2C#N)CC1	BAP1 block active | BAP1 inh conf inactive
CCOc1ccc2nc(NC(=O)CN3CCC(n4nnc5cc(F)ccc54)CC3)sc2c1	BAP1 block active, FXIIa inh mix 31 | BAP1 inh conf inactive
NC(=O)C12CCC3CC(CC(C3)C1)C2	none (no result: C1s block, FXIa mix inh, Ec RNAP inh, Cathepsin G inh, FXIIa inh mix)
COC(=O)C1=C(C(=O)OC)SC(=C2C(=S)C(C)(C)N(C(=O)c3ccc(Br)cc3)c3c(OC)cccc32)S1	none (no result: C1s block, FXIa mix inh, Ec RNAP inh, Cathepsin G inh, FXIIa inh mix)
Oc1ccc(-c2[nH]ncc2Oc2ccccc2)c(O)c1O	none (no result: C1s block, FXIa mix inh, Ec RNAP inh, Cathepsin G inh, FXIIa inh mix)
CCC(c1nnnn1C1CCCC1)N(Cc1cccs1)Cc1cc2cc(C)ccc2[nH]c1=O (stereo not given)	BAP1 block active | BAP1 inh conf inactive
Cc1nn(C(=O)c2ccc(N3CCOCC3)c([N+](=O)[O-])c2)c(C)c1Sc1ccc([N+](=O)[O-])cc1	none (no result: C1s block, FXIa mix inh, Ec RNAP inh, Cathepsin G inh, FXIIa inh mix)
COc1cc(NC(=O)c2cc3ccccc3o2)c(OC)cc1Br	BAP1 block active | BAP1 inh conf inactive
COc1ccc(C2N(c3ccccc3)CCN2c2ccccc2)cc1	none (no result: C1s block, FXIa mix inh, Ec RNAP inh, Cathepsin G inh, FXIIa inh mix)
CCc1nc(N2CCCC(C)C2)c2oc3ccccc3c2n1 (stereo not given)	BAP1 block active | BAP1 inh conf inactive
Cc1ccc(-c2nc3s/c(=C\c4ccco4)c(=O)n3n2)cc1	BAP1 block active | BAP1 inh conf 55
c1ccc(-n2cnnc2SCc2nc3ccccc3s2)cc1	BAP1 block active | BAP1 inh conf inactive
CCCc1ccc(Oc2c(-c3ccc(OCC)cc3O)n[nH]c2C)cc1	none (no result: C1s block, FXIa mix inh, Ec RNAP inh, Cathepsin G inh, FXIIa inh mix)
COc1ccc(Cn2nnnc2C(C(C)C)N(Cc2ccco2)Cc2cccs2)cc1 (stereo not given)	BAP1 block active | BAP1 inh conf inactive
CCn1c(=O)c2cc(C(=O)N3CCCC3)sc2c2ccccc21	none (not shown: BAP1 block)
CCCc1ccc(Oc2cn[nH]c2-c2ccc(O)c(C)c2O)cc1	BAP1 block active | BAP1 inh conf 59
N#Cc1c(NC(=O)CCN2C(=O)c3ccccc3C2=O)oc(-c2ccccc2)c1-c1ccccc1	BAP1 block active | BAP1 inh conf 50
Cc1ccc2cc(CN(Cc3ccc(F)cc3)Cc3nnnn3C3CCCC3)c(=O)[nH]c2c1	BAP1 block active | BAP1 inh conf inactive
C=CCn1c(-c2cc(OC)c(OC)c(OC)c2)n[nH]c1=S	BAP1 block active | BAP1 inh conf inactive
COc1cccc(C(c2nnnn2CCc2ccccc2)N2CCN(c3ccccc3)CC2)c1OC (stereo not given)	none
COc1ccc(C2=NN(c3ccc([N+](=O)[O-])cc3)C(c3ccc(F)cc3)C2)cc1 (stereo not given)	none (no result: C1s block, FXIa mix inh, Ec RNAP inh, Cathepsin G inh, FXIIa inh mix)
Cc1cccc2sc(NC(=O)CCC(=O)O)nc12	none (no result: C1s block, FXIa mix inh, Ec RNAP inh, Cathepsin G inh, FXIIa inh mix)
CC1CCc2nc(NC(=O)c3cc(C(C)(C)C)nn3C)sc2C1 (stereo not given)	BAP1 block active | BAP1 inh conf inactive
COc1cccc(-c2csc(N3CCN(S(=O)(=O)c4ccc(F)cc4)CC3)n2)c1	BAP1 block active | BAP1 inh conf inactive
CC(=O)Nc1nc(COc2ccccc2)cs1	none
N#Cc1c(-c2ccco2)cc(C2CC2)nc1SCC(N)=O	none (no result: C1s block, FXIa mix inh, Ec RNAP inh, Cathepsin G inh, FXIIa inh mix)
COc1ccc(Br)cc1/C=c1\sc2nc(-c3ccco3)nn2c1=O	BAP1 block active | BAP1 inh conf inactive
COCCn1nnnc1C(c1cc2cc(C)ccc2[nH]c1=O)N1CCCCCC1 (stereo not given)	none

Screening data as filed in PubChem.
